Data on eight compounds can be found in PubChem BioAssay (EPA / NIEHS).

A short description of assay [1]: ATG_CRE_CIS: Attagene CIS-FACTORIAL HepG2 Assay for human cAMP Responsive Element (CRE) binding protein 3 (AID 2282926). As to conditions: HepG2 CRE cis-reporter, Attagene multiplexed mRNA; actives raise or lower the signal. The essentials: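 HepG2 cells transiently transfected with a multiplexed reporter library (CRE-driven unit among them) were dosed for 24 h. Reporter mRNA was quantified by RT-PCR, fluorescent labelling, HpaI digestion and capillary electrophoresis, with bidirectional fitting against DMSO baseline.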

Assay [2] is described as follows: ATG_CMV_CIS: Attagene CIS-FACTORIAL HepG2 Assay for human CMV (Internal Marker) (AID 2282928).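 Note: endpoint acts as a background internal control marker rather than a target.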 As to conditions: HepG2 CMV promoter reporter, transcription factor profiling; actives raise or lower the signal. The essentials: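 HepG2 cells transiently transfected with multiple cis-regulated reporter units; 24 h compound exposure. Reporter mRNA quantified by RT-PCR, 6-FAM primer-extension labeling, HpaI digestion and capillary electrophoresis; bidirectional fitting against DMSO baseline.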

Assay [3] can be described thus: ATG_AP_1_CIS: Attagene CIS-FACTORIAL HepG2 Assay for human Activator Protein 1 (AP-1) (AID 2282931). As to conditions: HepG2 Attagene cis-factorial AP-1 reporter mRNA; actives raise or lower the signal. The essentials: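 HepG2, transient cis-reporter transfection; 24 h; readout RT-PCR/CE fluorescence; DMSO baseline, gain and loss fitted.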
Assay [4] in a line: ATG_BRE_CIS: Attagene CIS-FACTORIAL HepG2 Assay for human Bone Morphogenetic Protein (BMP) Response Element (BRE) (AID 2282933). As to conditions: HepG2 BMP response element reporter, Attagene transcription factor profiling; actives raise or lower the signal. The essentials: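 Multiplexed cis-reporter assay, HepG2, 24 h exposure. mRNA from reporter units quantified via RT-PCR/CE; DMSO baseline; bidirectional curve fit.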

A short description of assay [5]: ATG_Ets_CIS: Attagene CIS-FACTORIAL HepG2 Assay for human Erythroblast Transformation Specific (ETS) (AID 2282941). As to conditions: HepG2 ETS cis-reporter transcription, actives raise or lower the signal. The essentials: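 HepG2 cells transiently transfected with cis-promoter reporter transcription units were dosed for 24 h; reporter mRNA was measured by RT-PCR, 6-FAM primer extension, HpaI digestion and capillary electrophoresis, with bidirectional fitting against DMSO baseline.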

A short description of assay [6]: ATG_GATA_CIS: Attagene CIS-FACTORIAL HepG2 Assay for human GATA Binding Protein (AID 2282944). As to conditions: HepG2 GATA cis-element reporter, Attagene multiplex mRNA; actives raise or lower the signal. The essentials: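 After transfecting HepG2 cells with multiple cis-regulated reporter units, chemicals are dosed for 24 h; isolated RNA undergoes RT-PCR and fluorescent labeling before capillary electrophoresis, with activity expressed against DMSO.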

Assay [7] concerns the target Hypoxia-inducible factor 1-alpha (Homo sapiens) (UniProt Q16665). Briefly: ATG_HIF1a_CIS: Attagene CIS-FACTORIAL HepG2 Assay for human Hypoxia Inducible Factor 1 (HIF1A) (AID 2282951). To be noted: HepG2 Attagene cis-factorial HIF1a reporter transcription; actives raise or lower the signal. The essentials:
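After 24 h chemical exposure of reporter-transfected HepG2 cells, reporter cDNA was PCR-amplified, labelled by 6-FAM primer extension (2 min 95 C, 20 s 68 C, 10 min 72 C), HpaI-cut (2 h, 37 C) and analysed by CE.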

Assay [8] concerns the target Hepatocyte nuclear factor 6 (Homo sapiens) (UniProt Q9UBC0). Nature of the assay: ATG_HNF6_CIS: Attagene CIS-FACTORIAL HepG2 Assay for human Hepatocyte Nuclear Factor 6 (HNF6) (AID 2282952). As to conditions: HepG2 Attagene cis-factorial HNF6 reporter transcription; actives raise or lower the signal. The essentials: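 HepG2 cells transiently transfected with cis-element-driven multiple reporter transcription units, dosed 24 h; reporter mRNA quantified by RT-PCR, FAM primer extension, HpaI digestion and capillary electrophoresis; bidirectional fit versus DMSO baseline.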

Assay [9] concerns the target Heat shock factor protein 1 (Homo sapiens) (UniProt Q00613). Briefly: ATG_HSE_CIS: Attagene CIS-FACTORIAL HepG2 Assay for human Heat Shock Transcription Factor 1 (HSE) (AID 2282953). As to conditions: HepG2 HSE cis-reporter, Attagene RNA transcription; actives raise or lower the signal. The essentials: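 Endogenous transcription factor activity captured via cis-promoter reporter units transfected into HepG2; treatment lasted 24 h. Fluorescence intensity of reporter fragments analysed with bidirectional curve fitting, DMSO baseline.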

For assay [10], the target named is Paired box protein Pax-6 (Homo sapiens) (UniProt P26367). Nature of the assay: ATG_Pax6_CIS: Attagene CIS-FACTORIAL HepG2 Assay for human Paired Box 6 (PAX6) (AID 2282956). As to conditions: HepG2 CIS-FACTORIAL PAX6 reporter transcription, RNA readout; actives raise or lower the signal. The essentials:
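HepG2 cells transiently transfected with multiplexed cis-promoter reporter units (endogenous TF activity) were dosed for 24 h. Reporter mRNA was quantified by RT-PCR, 6-FAM labeling, HpaI digestion and capillary electrophoresis; bidirectional fitting versus DMSO baseline.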

A short description of assay [11]: ATG_SREBP_CIS: Attagene CIS-FACTORIAL HepG2 Assay for human Sterol Regulatory Element Binding (SREBP) (AID 2282962). To be noted: HepG2 Attagene cis-factorial SREBP reporter, mRNA; actives raise or lower the signal. The essentials:
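HepG2 cells transiently transfected with multiplexed cis-element reporter units report endogenous transcription factor activity. After 24 h of chemical exposure, reporter mRNA was quantified by RT-PCR, 6-FAM labelling, HpaI digestion and capillary electrophoresis; bidirectional fits used DMSO as baseline.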

Assay [12] is described as follows: ATG_VDRE_CIS: Attagene CIS-FACTORIAL HepG2 Assay for human Vitamin D Receptor Element (VDRE) (AID 2282968). As to conditions: HepG2 VDRE cis-reporter transcription, actives raise or lower the signal. The essentials:
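HepG2 cells transiently transfected with cis-element reporter units, dosed 24 h; reporter mRNA measured by RT-PCR, 6-FAM labeling, HpaI digestion and capillary electrophoresis. Activity fitted bidirectionally against DMSO baseline.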

A short description of assay [13]: ATG_NF_kB_CIS: Attagene CIS-FACTORIAL HepG2 Assay for human Nuclear Factor Kappa B (NF-kB) (AID 2282991). To be noted: HepG2 Attagene cis-factorial NF-kB reporter mRNA; actives raise or lower the signal. The essentials:
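Fluorescence of labelled RT-PCR products separated by capillary electrophoresis gives reporter mRNA levels from transfected HepG2 cells exposed 24 h; values are fitted in both directions relative to DMSO.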

Assay [14] can be described thus: ATG_NRF2_ARE_CIS: Attagene CIS-FACTORIAL HepG2 Assay for human Nuclear Factor Erythroid 2 Related Factor 2 (NFR2) response to Antioxidant Response Elements (ARE) (AID 2282992). As to conditions: HepG2 Attagene ARE/NRF2 reporter, transcription factor activity; actives raise or lower the signal. The essentials: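 HepG2 cells transiently transfected with multiplexed cis-regulated reporter transcription units measure endogenous transcription factor activity. Reporter mRNA at 24 h is quantified by RT-PCR, fluorescent labelling and capillary electrophoresis, with bidirectional fitting relative to DMSO.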

The target of assay [15] is Cellular tumor antigen p53 (Homo sapiens) (UniProt P04637). Nature of the assay: ATG_p53_CIS: Attagene CIS-FACTORIAL HepG2 Assay for human p53 Transcription Factor (AID 2282994). As to conditions: HepG2 p53 cis-element reporter, Attagene mRNA; actives raise or lower the signal. The essentials: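 HepG2 cells transiently transfected with multiplexed cis-regulated reporter transcription units read endogenous TF activity. After 24 h compound exposure, reporter mRNA was quantified by RT-PCR, fluorescent labelling, HpaI digestion and capillary electrophoresis; bidirectional fits versus DMSO baseline.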
Chain of Cellular tumor antigen p53 (Homo sapiens) (P04637 whole entry, looked up): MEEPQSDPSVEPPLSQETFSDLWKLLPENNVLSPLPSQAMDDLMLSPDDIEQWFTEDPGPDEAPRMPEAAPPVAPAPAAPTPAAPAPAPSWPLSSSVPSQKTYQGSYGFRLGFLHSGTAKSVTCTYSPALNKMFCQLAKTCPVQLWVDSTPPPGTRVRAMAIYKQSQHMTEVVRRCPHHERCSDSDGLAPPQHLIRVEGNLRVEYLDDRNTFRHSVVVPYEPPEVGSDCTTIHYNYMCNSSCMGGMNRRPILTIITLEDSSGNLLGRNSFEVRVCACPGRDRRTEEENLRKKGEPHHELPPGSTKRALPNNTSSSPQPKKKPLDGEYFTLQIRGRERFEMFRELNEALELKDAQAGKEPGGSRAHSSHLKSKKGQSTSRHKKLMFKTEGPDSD

In assay [16] the target is Aryl hydrocarbon receptor (Homo sapiens) (UniProt P35869). Briefly: ATG_Ahr_CIS: Attagene CIS-FACTORIAL HepG2 Assay for human Aryl Hydrocarbon Receptor (Ahr) (AID 2282930). To be noted: HepG2 AhR cis-factorial reporter transcription; actives raise or lower the signal. The essentials:
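HepG2 cells transiently transfected with cis-element-driven multiplexed reporter transcription units; endogenous transcription factor activity measured as reporter mRNA 24 h after dosing. RT-PCR, 6-FAM labelling, HpaI digestion, capillary electrophoresis; bidirectional fitting versus DMSO baseline.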

Assay [17] concerns the target Hepatocyte nuclear factor 3-beta (Homo sapiens) (UniProt Q9Y261). Briefly: ATG_FoxA2_CIS: Attagene CIS-FACTORIAL HepG2 Assay for human Forkhead box A2 (FOXA2) (AID 2282942). As to conditions: HepG2 cis-reporter transcription factor activity, 24 h; actives raise or lower the signal. The essentials: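 24 h dosing of HepG2 bearing cis-reporter constructs; mRNA readout by RT-PCR/CE fluorescence; bidirectional fit, DMSO baseline.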

The nature of assay [18]: ATG_XTT_Cytotoxicity: Cytotoxicity Assessment in the Attagene TRANS-FACTORIAL HepG2 Assay (AID 2283584; active = hit-call score of the fitted dose curve at least 0.9, where 1 is the maximum). The essentials: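 HepG2 human liver cells, transiently transfected with multiple GAL4-UAS reporter units, were dosed and read at 24 h by XTT as cell number. Loss of signal was fitted relative to DMSO negative control baseline.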
Assay [19] is described as follows: ATG_FoxO_CIS: Attagene CIS-FACTORIAL HepG2 Assay for human Forkhead box O (FoxO) (AID 2282943). To be noted: HepG2 Attagene cis-reporter, FoxO element, mRNA; actives raise or lower the signal. The essentials: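 HepG2 cells transiently transfected with cis-promoter-driven multiple reporter transcription units; 24 h after chemical dosing, reporter mRNA quantified by RT-PCR, fluorescent primer extension, HpaI digestion and capillary electrophoresis. Bidirectional fitting versus DMSO baseline.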

Assay [20] can be described thus: ATG_MRE_CIS: Attagene CIS-FACTORIAL HepG2 Assay for human Metal Responsive Element (MRE) (AID 2282954). As to conditions: HepG2 MRE cis-reporter transcription, Attagene multiplex; actives raise or lower the signal. The essentials: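 HepG2 cells transiently transfected with multiple cis-element reporter units measure endogenous MTF1-driven transcription. After 24 h compound exposure, reporter mRNA is quantified by RT-PCR with 6-FAM labelling, HpaI digestion and capillary electrophoresis; bidirectional fits versus DMSO.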

Results filed as inconclusive are left out. Calls of active or inactive are those of the source. Rule for the calls, unless noted: active = hit-call score of the fitted dose curve at least 0.9, where 1 is the maximum; inactive = score below 0.9.

Chain of Hepatocyte nuclear factor 6 (Homo sapiens) (Q9UBC0 whole entry, looked up): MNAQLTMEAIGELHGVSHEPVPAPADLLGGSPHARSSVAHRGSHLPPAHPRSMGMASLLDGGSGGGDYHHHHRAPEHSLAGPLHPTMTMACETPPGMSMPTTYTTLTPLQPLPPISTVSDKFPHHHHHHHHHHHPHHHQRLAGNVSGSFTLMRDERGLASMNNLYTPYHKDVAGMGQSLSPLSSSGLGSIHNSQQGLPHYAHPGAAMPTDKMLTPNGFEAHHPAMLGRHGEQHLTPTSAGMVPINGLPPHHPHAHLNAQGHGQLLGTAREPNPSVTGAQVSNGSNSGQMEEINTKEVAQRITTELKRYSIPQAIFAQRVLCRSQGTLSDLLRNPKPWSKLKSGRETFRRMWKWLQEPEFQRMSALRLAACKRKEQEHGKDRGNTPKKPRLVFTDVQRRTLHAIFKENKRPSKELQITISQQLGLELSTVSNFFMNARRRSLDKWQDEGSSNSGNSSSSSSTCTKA
Chain of Hypoxia-inducible factor 1-alpha (Homo sapiens) (Q16665 whole entry, looked up): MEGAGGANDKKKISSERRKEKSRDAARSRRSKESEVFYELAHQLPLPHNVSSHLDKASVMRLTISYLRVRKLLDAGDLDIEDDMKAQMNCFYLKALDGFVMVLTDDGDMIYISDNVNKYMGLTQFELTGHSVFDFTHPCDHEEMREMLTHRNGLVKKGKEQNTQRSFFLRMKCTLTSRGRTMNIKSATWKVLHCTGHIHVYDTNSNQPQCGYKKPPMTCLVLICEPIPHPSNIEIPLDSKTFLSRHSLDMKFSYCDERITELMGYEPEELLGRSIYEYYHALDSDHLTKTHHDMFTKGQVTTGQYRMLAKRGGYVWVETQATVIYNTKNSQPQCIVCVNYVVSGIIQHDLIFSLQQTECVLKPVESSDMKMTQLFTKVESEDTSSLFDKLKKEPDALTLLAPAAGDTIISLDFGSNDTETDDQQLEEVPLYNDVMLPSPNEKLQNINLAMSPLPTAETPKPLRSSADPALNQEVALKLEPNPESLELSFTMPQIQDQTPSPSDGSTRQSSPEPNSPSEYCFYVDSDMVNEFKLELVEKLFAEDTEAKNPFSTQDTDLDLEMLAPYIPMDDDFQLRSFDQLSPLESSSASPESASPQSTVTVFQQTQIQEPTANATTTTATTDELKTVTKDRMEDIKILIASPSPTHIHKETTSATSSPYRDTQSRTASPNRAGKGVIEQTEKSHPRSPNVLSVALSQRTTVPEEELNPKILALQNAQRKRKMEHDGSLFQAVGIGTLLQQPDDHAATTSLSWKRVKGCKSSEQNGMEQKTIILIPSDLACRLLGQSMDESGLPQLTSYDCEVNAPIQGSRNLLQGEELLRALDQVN
Chain of Heat shock factor protein 1 (Homo sapiens) (Q00613 whole entry, looked up, the tested form may be a part): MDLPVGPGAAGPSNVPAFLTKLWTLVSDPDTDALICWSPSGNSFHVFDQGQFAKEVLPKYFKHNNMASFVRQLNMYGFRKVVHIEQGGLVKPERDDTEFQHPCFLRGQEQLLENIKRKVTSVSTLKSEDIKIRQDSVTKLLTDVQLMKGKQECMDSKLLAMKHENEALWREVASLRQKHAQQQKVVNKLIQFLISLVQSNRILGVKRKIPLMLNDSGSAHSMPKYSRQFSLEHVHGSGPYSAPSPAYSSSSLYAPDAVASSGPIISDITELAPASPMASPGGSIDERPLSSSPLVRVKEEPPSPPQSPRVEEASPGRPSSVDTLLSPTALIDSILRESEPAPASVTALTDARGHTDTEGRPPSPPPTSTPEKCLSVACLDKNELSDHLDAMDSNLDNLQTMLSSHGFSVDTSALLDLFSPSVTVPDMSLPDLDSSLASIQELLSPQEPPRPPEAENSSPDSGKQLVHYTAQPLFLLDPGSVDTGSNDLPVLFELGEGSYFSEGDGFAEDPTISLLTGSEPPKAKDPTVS
Chain of Paired box protein Pax-6 (Homo sapiens) (P26367 whole entry, looked up): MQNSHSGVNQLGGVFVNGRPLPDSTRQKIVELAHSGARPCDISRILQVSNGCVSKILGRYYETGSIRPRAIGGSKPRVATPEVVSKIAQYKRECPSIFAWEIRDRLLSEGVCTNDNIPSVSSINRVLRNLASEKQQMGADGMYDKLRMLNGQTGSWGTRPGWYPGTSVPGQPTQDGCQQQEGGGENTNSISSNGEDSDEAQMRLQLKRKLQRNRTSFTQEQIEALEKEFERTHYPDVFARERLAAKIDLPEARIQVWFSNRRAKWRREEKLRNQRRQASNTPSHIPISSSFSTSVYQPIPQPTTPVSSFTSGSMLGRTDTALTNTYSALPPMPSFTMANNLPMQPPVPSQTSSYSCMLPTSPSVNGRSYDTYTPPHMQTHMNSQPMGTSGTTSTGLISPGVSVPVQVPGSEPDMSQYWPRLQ
Chain of Aryl hydrocarbon receptor (Homo sapiens) (P35869 whole entry, looked up): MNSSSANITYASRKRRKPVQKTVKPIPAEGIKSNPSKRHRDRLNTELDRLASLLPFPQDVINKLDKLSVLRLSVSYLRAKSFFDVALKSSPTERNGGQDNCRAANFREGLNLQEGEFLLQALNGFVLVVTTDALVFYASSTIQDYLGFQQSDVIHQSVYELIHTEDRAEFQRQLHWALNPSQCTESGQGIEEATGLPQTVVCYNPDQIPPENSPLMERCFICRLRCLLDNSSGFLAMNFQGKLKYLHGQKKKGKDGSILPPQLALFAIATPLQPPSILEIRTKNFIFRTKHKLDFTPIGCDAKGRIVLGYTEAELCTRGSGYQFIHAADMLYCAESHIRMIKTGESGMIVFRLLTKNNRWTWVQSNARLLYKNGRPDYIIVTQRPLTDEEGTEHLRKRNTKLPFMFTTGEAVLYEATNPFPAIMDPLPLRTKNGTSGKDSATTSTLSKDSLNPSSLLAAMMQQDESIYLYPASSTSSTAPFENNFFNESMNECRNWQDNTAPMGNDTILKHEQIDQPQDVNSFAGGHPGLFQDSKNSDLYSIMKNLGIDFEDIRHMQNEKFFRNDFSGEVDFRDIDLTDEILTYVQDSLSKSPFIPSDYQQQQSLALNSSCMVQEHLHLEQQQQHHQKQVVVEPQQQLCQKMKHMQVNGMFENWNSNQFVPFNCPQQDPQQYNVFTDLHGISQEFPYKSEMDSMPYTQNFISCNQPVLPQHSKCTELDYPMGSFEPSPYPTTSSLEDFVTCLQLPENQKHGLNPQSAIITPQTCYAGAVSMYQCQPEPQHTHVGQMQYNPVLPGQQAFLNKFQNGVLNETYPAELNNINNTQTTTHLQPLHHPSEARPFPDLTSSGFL
Chain of Hepatocyte nuclear factor 3-beta (Homo sapiens) (Q9Y261 whole entry, looked up): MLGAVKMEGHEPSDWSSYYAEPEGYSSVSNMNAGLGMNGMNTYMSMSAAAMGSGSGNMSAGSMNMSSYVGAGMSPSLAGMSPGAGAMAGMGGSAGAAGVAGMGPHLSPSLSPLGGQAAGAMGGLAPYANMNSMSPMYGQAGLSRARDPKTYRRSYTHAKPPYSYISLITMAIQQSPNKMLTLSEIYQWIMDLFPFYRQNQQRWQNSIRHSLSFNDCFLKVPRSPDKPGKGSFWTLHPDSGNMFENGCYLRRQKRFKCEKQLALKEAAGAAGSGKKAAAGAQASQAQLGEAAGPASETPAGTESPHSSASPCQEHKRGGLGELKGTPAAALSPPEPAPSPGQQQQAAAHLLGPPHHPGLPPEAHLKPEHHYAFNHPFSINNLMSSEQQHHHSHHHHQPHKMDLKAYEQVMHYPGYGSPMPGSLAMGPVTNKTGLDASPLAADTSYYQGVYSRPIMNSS

As to `Cl/C=C\CCl`, the result in assay [1], in assay [2], in assay [3], in assay [4], in assay [5] and in assay [6] was inactive. The compound was called inactive in [7], in [8], in assay [9], in assay [10], in [11] and in assay [12]. The result in assay [13], in [14] and in assay [15] was inactive.

On to `CCC(Br)(CC)C(=O)NC(N)=O`, for which the outcome in assay [1], in assay [2], in assay [16], in [3], in assay [5] and in assay [17] was inactive. In addition, the result in [6], in [7], in assay [8], in assay [9], in assay [11] and in assay [12] was inactive. For the same compound, the result in [13], in assay [14], in assay [15] and in assay [18] was inactive.

Turning to `O=P1(NCCCl)OCCCN1CCCl` (configuration not stated), the call in [1], in assay [2], in assay [16], in assay [3], in [5] and in assay [17] was inactive. Moreover, the call in [19], in assay [6], in assay [7], in [8], in [9] and in [20] was inactive. Moreover, the call in [10], in assay [11], in assay [13], in assay [14] and in [18] was inactive.

One may read the AC50 as the midpoint of the concentration-response curve, whichever way the signal moves. Turning to `Cc1ccc(C)c2ccccc12`, the call in assay [1], in [2], in assay [4], in assay [17], in assay [19] and in assay [6] was inactive. Moreover, the outcome in assay [7], in [8], in [9], in [20], in assay [10] and in assay [11] was inactive. In addition, the call in assay [12], in [14] and in [18] was inactive. Besides, in assay [16], the half-maximal activity concentration (AC50) is 27.7 µM (active).

As for `CCOP(=O)(OCC)Oc1ccc([N+](=O)[O-])cc1`, the compound was called inactive in assay [1], in [2], in assay [16], in [4], in assay [5] and in assay [17]. The result in assay [19], in assay [6], in [7], in [8], in assay [9] and in assay [20] was inactive. Moreover, the result in assay [10], in assay [12], in assay [13], in assay [14], in assay [15] and in [18] was inactive.

On to `O=C1Nc2ccc(Cl)cc2C(c2ccccc2)=NC1O` (configuration not stated), for which the compound was classed as inactive in assay [1], in [2], in assay [16], in [3], in assay [5] and in assay [19]. In addition, the compound was classed as inactive in assay [6], in assay [7], in [9], in assay [20], in assay [10] and in [11]. Also, the call in assay [12], in assay [15] and in assay [18] was inactive.

Consider `CCOP(O)OCC`, for which the outcome in [1], in [2], in assay [16], in assay [4], in assay [5] and in [17] was inactive. The compound was classed as inactive in assay [7], in assay [8], in assay [9], in [20], in assay [10] and in assay [11]. Moreover, the compound was called inactive in assay [12], in assay [13], in [14] and in assay [18].

For the compound `CC(=O)c1cc2c(cc1C)C(C)(C)C(C)CC2(C)C` (configuration not stated), the AC50 is 72.4 µM (active) in [1]; 28.1 µM (active) in assay [2]; 26.6 µM (active) in [3]; 26.5 µM (active) in assay [4]; 2.78 µM (active) in [7]; 171 µM (active) in assay [8]. Moreover, the AC50 in [9] was 116 µM (active); in assay [20], 43.8 µM (active); in assay [10], 100 µM (active); in [11], 46.1 µM (active); in assay [14], 26.7 µM (active). Also, the outcome in assay [5], in [17], in assay [19], in [6], in assay [12] and in assay [13] was inactive. The compound was classed as inactive in [15] and in [18].
